# Screening results deposited in PubChem by Milwaukee Institute for Drug Discovery.
# NS3h inh CB = HCV NS3 helicase inhibitors, primary screen, biochemical, fluorescence polarization, ChemBridge library; Hepatitis C virus NS3 helicase; NS3h Cy5-dT15 DNA binding; inhibition, % at 100 µM; 16,000 compounds, 1.6% hits; AID 687043, 2013;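 active = inhibition above the average over every tested compound plus 3 SD, cut at about 40% in these data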
# Cy5 interf NS3h = Cy5 fluorescence quenchers or enhancers, artefact control for HCV NS3 helicase inhibitor project, biochemical, ChemBridge library, Cy5 readout; Cy5-dT15 DNA with NS3h, fluorescence interference; actives lie on both sides; signal over control mean, under 1 quenches; fluorescence interference ratio at 100 µM; 16,000 compounds, 6% hits; AID 720488, 2013;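 active = compound fluorescence over control fluorescence at most 0.8, a quencher, or at least a set upper limit, an enhancer; inactive = ratio between 0.8 and the set upper limit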
# Numbers without * were called inactive. Rows were chosen to be rich in hits. Some 7.6% of all compounds tested hit in one or more screens of this group.
SMILES,NS3h inh CB,Cy5 interf NS3h
CC(=O)Nc1sc2c(c1C(=O)Nc1ccc(Br)cc1)CCCC2,0,0.96
CCOc1ccc(NC(=O)/C=C/c2ccccc2)cc1,21,1.1
CSc1nc2sc3c(c2c(=O)n1-c1ccccc1)CCCCC3,1,1
Cc1c(Cl)c([N+](=O)[O-])nn1CC(=O)Nc1cc(C(F)(F)F)ccc1Cl,1,0.62*
Cc1ccc(C)c(N2CC(C(=O)Nc3ccc([N+](=O)[O-])cc3)CC2=O)c1 (configuration not stated),8,0.92
CCc1ccc(N2C(=O)/C(=C/c3ccc(O)c(Cl)c3)C(=O)NC2=S)cc1,0,1.2
Nc1nnc(SCC(=O)Nc2ccccc2[N+](=O)[O-])s1,3,0.95
O=C1C2C3C=CC(C3)C2C(=O)N1c1ccc([N+](=O)[O-])cc1Br (configuration not stated),4,0.99
COc1ccc(C2CC(C(F)(F)F)n3nc(C(=O)Nc4ccc(C(C)O)cc4)c(Cl)c3N2)cc1 (configuration not stated),21,0.92
C=CCc1c(C)nc2cc(-c3ccc(C)cc3)[nH]n2c1=O,62*,1.2*
CCOc1cc(/C=C2/C(=O)NN(c3ccc(I)cc3)C2=O)ccc1O,17,0.84
COc1ccc(NS(=O)(=O)c2cccs2)cc1OC,4,1
O=C(Nc1ccc(NC(=O)c2cc([N+](=O)[O-])ccc2Cl)cc1)c1ccc(Br)cc1,18,0.54*
Cc1ccc(NC(=O)c2cc(I)ccc2Cl)c([N+](=O)[O-])c1,14,1
N#C/C(=C/c1ccc(-c2ccc([N+](=O)[O-])cc2Br)o1)C(=O)Nc1ccc(F)cc1,4,1.1
COc1ccc(S(=O)(=O)N(CC(=O)Nc2cccc3ccccc23)c2ccc(C)cc2)cc1OC,28,0.68*
COc1ccc(/C=C2/SC(=S)NC2=O)cc1OCc1ccc(Cl)cc1,8,1
COc1c(Cl)cc(C(=O)Nc2ccc3oc(-c4ccccc4)nc3c2)cc1Cl,-37,1.1
O=C(Cc1ccc(Cl)cc1)Nc1cccnc1,19,0.71*
CC(=O)Oc1ccc(N2C(=O)c3ccc(C(=O)c4cccc([N+](=O)[O-])c4)cc3C2=O)cc1,5,1
Cc1[nH]nc2c1C(c1cc(Br)cs1)C(C#N)=C(N)O2 (configuration not stated),4,1.2*
O=C(NC(=S)Nc1ccc(Cc2ccncc2)cc1)c1ccccc1,36,0.93
COc1ccc(/C=C\C(=O)Nc2ccc3oc(-c4cccnc4)nc3c2)cc1,4,1
O=C1/C(=C/c2ccccc2[N+](=O)[O-])SC(=S)N1c1cccc(C(F)(F)F)c1,-2,0.76*
CCN(CC)C(=O)COc1ccc2oc(C)c(C(=O)OC(C)C)c2c1,16,0.79*
SMILES,NS3h inh CB,Cy5 interf NS3h
CCN1C(=O)/C(=C\c2cccc(C(F)(F)F)c2)SC1=S,10,0.71*
COc1ccc(CNC(=O)c2cnn3c2NC(c2ccco2)CC3C(F)(F)F)cc1 (configuration not stated),14,0.75*
C=CCCCC(=O)Nc1ccc(Cl)cc1Cl,10,0.97
COc1ccc(CN2CCN(Cc3ccc(Br)cc3)CC2)cc1OC,-9,1.1
C=CCN1C(=O)/C(=C\c2ccc(OCCOc3cccc(OC)c3)cc2)SC1=S,6,1
Cc1cc(OCC(=O)Nc2ccc(F)c([N+](=O)[O-])c2)ccc1Cl,0,1.2*
COc1ccc(NC(=O)/C(=C/c2ccccc2Cl)NC(=O)c2ccc(C)cc2)cc1,-1,1.2
CCOc1cc(OCC)cc(C(=O)Nc2cccc(Cl)c2Cl)c1,15,0.97
CCN1C(=O)/C(=C\c2ccccc2OCCOc2cccc(OC)c2)SC1=S,7,1
COc1ccc(CN2C(=O)NC(=O)/C(=C\C=C\c3ccccc3)C2=O)cc1,-27,1.9*
CCC(C(=O)Nc1ccc(C)cc1)c1ccccc1 (configuration not stated),6,1.3*
O=C1C(=O)N(Cc2ccccc2)C(c2ccc(F)cc2)C1=C(O)c1ccccc1 (configuration not stated),9,1.1
COc1ccc(/C=C2/SC(=S)N(CC(=O)Nc3ccc(F)c(Cl)c3)C2=O)cc1OC,-7,0.94
O=C(CSc1ncn(-c2ccccc2)n1)c1ccc(Br)cc1,4,0.99
CN(C)c1ccc(/C=c2/sc3nc(-c4ccc(Cl)cc4Cl)nn3c2=O)cc1,24,0.87
O=C(CC(c1ccccc1)c1ccccc1)Nc1ccc(Cl)cn1,9,0.66*
CCOc1ccc(N2C(=O)NC(=O)/C(=C\c3ccc(OCc4cccc(C(=O)O)c4)cc3)C2=O)cc1,28,1.1
COc1ccc(C(=O)N/C(=C/c2ccc(-c3cc(Cl)ccc3Cl)o2)C(=O)NCCCO)cc1,9,0.93
CC(C)(C)NC(=O)c1cc2nc(-c3ccccc3)cc(C(F)(F)F)n2n1,1,0.57*
CCOC(=O)CCCCC(=O)c1[nH]c(=O)[nH]c1C,-2,1.1
COC(=O)c1ccc(NC(=S)NC(=O)c2ccc(OC)cc2)cc1,21,0.95
C=CCN1C(=O)/C(=C2\SC(=S)N(Cc3ccco3)C2=O)c2ccccc21,17,0.98
CCOc1cc(C(=O)NC2CCSC2=O)cc(OCC)c1OCC (configuration not stated),5,1
Cc1cc(C)c2oc(-c3cccc(NC(=O)c4ccccc4C)c3)nc2c1,8,1.1
COc1ccc(/C(N)=N\OC(=O)c2ccc(Cl)cc2)cc1,-4,0.98
COc1ccc(C(=O)c2ccc(N3CCN(C(=O)c4ccc(Cl)cc4Cl)CC3)c(F)c2)cc1Br,-3,1.1
